Experimental data as given in PubChem BioAssay (EPA / NIEHS).
Inconclusive results are not listed. Some compounds were tested as several samples or in several runs, with calls that do not always agree. Active and inactive are the calls of the source. Rule for the calls: active = hit-call score of the fitted dose curve at least 0.9, where 1 is the maximum; inconclusive = response in the unintended direction; inactive = score below 0.9.

Assays:
[1] = target: Androgen Receptor/SRC-1 Co-activator, AR (gene 367) (UniProt P10275); test: OT_AR_ARSRC1_0480: Odyssey Thera (OT) 8-hour HEK293T Protein-Complementation Assay for Androgen Receptor/SRC-1 Co-activator (AID 2283354);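 note: hits raise the complementation signal above DMSO so AC50 marks enhancers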
How it was run: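 HEK293T cells stably expressing AR and SRC-1 fused to Venus YFP fragments, imaged 8 h after dosing. Complementation fluorescence scored as nuclear/cytoplasmic ratio at 488 nm in at least 400 cells per image; gain fitted versus DMSO.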

[2] = target: Estrogen receptor beta (Homo sapiens) (UniProt Q92731); test: OT_ER_ERbERb_0480: Odyssey Thera (OT) 8-hour HEK293T Protein-Complementation Assay for Estrogen Receptor-beta/-beta Homodimer (AID 2283357);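 note: active means signal gain over DMSO baseline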
How it was run: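 Fluorescence intensity, nuclear for agonists and nuclear plus cytoplasmic for antagonists, was quantified by laser scanning cytometry versus vehicle after 8 h treatment. The cells were HEK293T stably carrying ER beta LBD fragment-complementation partners.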

[3] = target: PGR (gene 5241) (UniProt P06401); test: NVS_NR_hPR: NovaScreen (NVS) Nuclear Receptor Binding Assay for human Progestron Receptor (PR) (AID 2283360);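 note: active means loss of bound radioligand signal versus DMSO baseline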
How it was run: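 T47D-derived receptor preparation, cell-free, with tritiated or iodinated radioligand displacement measured by scintillation 18 h post-dosing. Single 25 uM duplicate screen, then concentration series; signal loss relative to DMSO.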

[4] = target: human Thyroid Receptor Alpha (TRa), THRA (gene 7067) (UniProt P10827); test: NVS_NR_hTRa_Antagonist: NovaScreen (NVS) Nuclear Receptor Binding Assay for human Thyroid Receptor Alpha Antagonism (TRa) (AID 2283362);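 note: activity is loss of signal relative to DMSO baseline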
How it was run: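 In this biochemical format, receptor protein is dosed with chemical and read after 1 hour via AlphaLISA. Decreases from the DMSO baseline indicate antagonist activity; screening used 25 uM in duplicate before concentration-response confirmation.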

[5] = target: Peroxisome proliferator-activated receptor gamma (Homo sapiens) (UniProt P37231); test: NVS_NR_hPPARg: NovaScreen (NVS) Nuclear Receptor Binding Assay for human Peroxisome Proliferator-activated Receptor gamma (PPARg) (AID 2283370)
How it was run: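 Extracted receptor protein, cell-free; compound incubated 2 h then fluorescence polarization read. Baseline: DMSO. Actives from 25 uM duplicate screen re-run across concentrations.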

[6] = target: human Dopamine Transporter (DAT), SLC6A3 (gene 6531) (UniProt Q01959); test: NVS_TR_hDAT: NovaScreen (NVS) Transporter Assay for human Dopamine Transporter (DAT) (AID 2283374);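 note: activity means loss of bound radioligand signal relative to DMSO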
How it was run: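 Cell-free radioligand displacement binding at human DAT, 1 h after dosing, with filtration and scintillation counting. Primary screen in duplicate at 25 uM, actives then in concentration series. Loss of bound signal versus DMSO scored.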

[7] = target: Retinoic acid receptor alpha (Homo sapiens) (UniProt P10276); test: NVS_NR_hRAR_Antagonist: NovaScreen (NVS) Nuclear Receptor Binding Assay for human Retinoic Acid Alpha Receptor Antagonism (RAR) (AID 2283358)
How it was run: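 Cell-free TR-FRET binding assay with extracted human RARalpha in antagonist mode, read 2 h after dosing. Loss of signal was fitted relative to DMSO; the primary screen used 25 uM in duplicate, with concentration series on follow-up.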

[8] = target: guinea pig Sigma Receptor, Non-selective Binding, SIGMAR1 (gene 100135589) (UniProt Q60492); test: NVS_OR_gSIGMA_NonSelective: NovaScreen (NVS) Nuclear Receptor Binding Assay for guinea pig Sigma Receptor, Non-selective Binding (AID 2283367)
How it was run: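 Radioligand displacement on guinea pig brain membranes, read by filter-based scintillation counting 1 h after dosing. Loss of signal versus DMSO; initial duplicate single-point screen at 25 uM, actives followed in concentration series.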

[9] = target: human Serotonin Transporter (SERT), SLC6A4 (gene 6532) (UniProt P31645); test: NVS_TR_hSERT: NovaScreen (NVS) Transporter Assay for human Serotonin Transporter (SERT) (AID 2283372)
How it was run: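 Radioligand binding to native SERT in human platelet membranes, read by filter-based scintillation counting 1 h after dosing. Primary screen in duplicate at 25 uM; actives followed up in concentration series; loss of signal versus DMSO baseline.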

[10] = target: Retinoic acid receptor alpha (Homo sapiens) (UniProt P10276); test: NVS_NR_hRARa_Agonist: NovaScreen (NVS) Nuclear Receptor Binding Assay for human Retinoic Acid Alpha Receptor Agonism (RAR) (AID 2283361)
How it was run: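 Cell-free TR-FRET binding readout with extracted receptor protein, read 2 hours after dosing; gain-of-signal fitted relative to DMSO. Screened in duplicate at 25 uM, actives then run in concentration-response.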

[11] = target: rat Androgen Receptor (AR), Ar (gene 24208) (UniProt P15207); test: NVS_NR_rAR: NovaScreen (NVS) Nuclear Receptor Binding Assay for rat Androgen Receptor (AR) (AID 2283366)
How it was run: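 Cell-free radioligand binding on extracts of prostate from testosterone-pretreated rats, read by filter-based scintillation counting 18 h after dosing. Loss of bound signal fitted positively versus DMSO; primary screen in duplicate at 25 uM, actives followed up in concentration series.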

[12] = system: guinea pig Dopamine Transporter (DAT), gene 100714898; test: NVS_TR_gDAT: NovaScreen (NVS) Transporter Assay for guinea pig Dopamine Transporter (DAT) (AID 2283369);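 note: active compounds lower bound radioligand signal relative to DMSO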
How it was run: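 Primary pass: duplicate wells at 25 uM, threshold e.g. 30% inhibition. Follow-up: singleton concentration-response, highest 50 uM. Radioligand binding on guinea pig striatal membranes, 2 h, filtration scintillation detection.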

[13] = target: Nuclear receptor subfamily 1 group I member 2 (Homo sapiens) (UniProt O75469); test: NVS_NR_hPXR: NovaScreen (NVS) Nuclear Receptor Binding Assay for human Pregnane X Receptor (PXR) (AID 2283365);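 note: a drop in FRET signal versus DMSO baseline means the compound binds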
How it was run: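 Read-out: TR-FRET, human PXR, 2 h post-dosing, cell-free. Loss of signal vs DMSO taken as binding activity; 25 uM primary, concentration series secondary.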

[14] = system: rat Norepinephrine Transporter (NET), gene 83511; test: NVS_TR_rNET: NovaScreen (NVS) Transporter Assay for rat Norepinephrine Transporter (NET) (AID 2283373)
How it was run: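 Rat forebrain membranes; radioligand binding measured by filter-based scintillation counting 1 hour after dosing. Loss of specific binding versus DMSO baseline scored; primary screen in duplicate at 25 uM, actives followed up in concentration series.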

[15] = target: rat Serotonin Transporter (SERT), Slc6a4 (gene 25553) (UniProt P31652); test: NVS_TR_rSERT: NovaScreen (NVS) Transporter Assay for rat Serotonin Transporter (SERT) (AID 2283375)
How it was run: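 Using rat forebrain membrane SERT, test chemicals compete with a radioligand for 1 hour, and bound counts are taken by filter-based scintillation. Screening starts at 25 uM in duplicate, followed by concentration series for actives.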

[16] = target: human Adenosine Transporter (Adot), SLC29A1 (gene 2030) (UniProt Q99808); test: NVS_TR_hAdoT: NovaScreen (NVS) Transporter Assay for human Adenosine Transporter (Adot) (AID 2283368)
How it was run: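 U937-derived membranes, cell-free radioligand binding, filter scintillation 1 h after dosing. 25 uM duplicate screen; hits (e.g. 30% inhibition) run in concentration-response up to 50 uM; loss of signal versus DMSO.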

[17] = target: human Peroxisome Proliferator-activated Receptor alpha (PPARa), PPARA (gene 5465) (UniProt Q07869); test: NVS_NR_hPPARa: NovaScreen (NVS) Nuclear Receptor Binding Assay for human Peroxisome Proliferator-activated Receptor alpha (PPARa) (AID 2283359);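 note: activity means loss of TR-FRET signal versus DMSO baseline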
How it was run: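 Cell-free TR-FRET binding assay with extracted PPARα protein, read 1 h after dosing. Primary screen in duplicate at 25 uM, with actives retested in concentration series. Loss of signal versus DMSO.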

Sequence of human Dopamine Transporter (DAT), SLC6A3 (gene 6531) (Q01959 whole entry, looked up): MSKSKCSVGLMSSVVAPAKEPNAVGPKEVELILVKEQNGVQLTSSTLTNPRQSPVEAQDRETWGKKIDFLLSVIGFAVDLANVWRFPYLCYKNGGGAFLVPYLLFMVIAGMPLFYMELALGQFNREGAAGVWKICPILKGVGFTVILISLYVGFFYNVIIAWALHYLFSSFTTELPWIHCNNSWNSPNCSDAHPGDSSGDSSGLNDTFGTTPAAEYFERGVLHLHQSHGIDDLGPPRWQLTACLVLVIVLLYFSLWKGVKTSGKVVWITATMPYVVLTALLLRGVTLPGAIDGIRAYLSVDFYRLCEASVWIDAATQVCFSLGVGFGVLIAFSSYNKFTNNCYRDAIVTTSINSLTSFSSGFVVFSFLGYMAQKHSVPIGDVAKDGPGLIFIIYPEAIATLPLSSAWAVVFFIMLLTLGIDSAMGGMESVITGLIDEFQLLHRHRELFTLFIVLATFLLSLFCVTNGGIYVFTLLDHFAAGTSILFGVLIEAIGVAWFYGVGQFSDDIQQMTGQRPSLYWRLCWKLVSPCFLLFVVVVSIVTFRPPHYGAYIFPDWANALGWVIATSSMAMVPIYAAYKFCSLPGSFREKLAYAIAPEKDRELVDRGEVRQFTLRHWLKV
Sequence of human Thyroid Receptor Alpha (TRa), THRA (gene 7067) (P10827 whole entry, looked up): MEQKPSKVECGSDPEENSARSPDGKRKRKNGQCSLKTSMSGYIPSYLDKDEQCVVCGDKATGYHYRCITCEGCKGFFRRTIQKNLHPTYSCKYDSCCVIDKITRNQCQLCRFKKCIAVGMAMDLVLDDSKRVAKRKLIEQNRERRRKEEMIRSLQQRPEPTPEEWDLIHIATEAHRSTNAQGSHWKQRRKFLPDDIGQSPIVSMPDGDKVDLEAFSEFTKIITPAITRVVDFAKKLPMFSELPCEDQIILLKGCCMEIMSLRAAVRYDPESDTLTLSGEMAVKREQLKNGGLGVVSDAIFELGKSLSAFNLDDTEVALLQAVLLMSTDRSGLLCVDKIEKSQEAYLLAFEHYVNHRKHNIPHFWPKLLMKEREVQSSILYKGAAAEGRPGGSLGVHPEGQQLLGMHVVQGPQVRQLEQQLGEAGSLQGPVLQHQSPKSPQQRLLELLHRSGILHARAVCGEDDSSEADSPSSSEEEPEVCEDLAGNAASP
Sequence of Nuclear receptor subfamily 1 group I member 2 (Homo sapiens) (O75469 whole entry, looked up): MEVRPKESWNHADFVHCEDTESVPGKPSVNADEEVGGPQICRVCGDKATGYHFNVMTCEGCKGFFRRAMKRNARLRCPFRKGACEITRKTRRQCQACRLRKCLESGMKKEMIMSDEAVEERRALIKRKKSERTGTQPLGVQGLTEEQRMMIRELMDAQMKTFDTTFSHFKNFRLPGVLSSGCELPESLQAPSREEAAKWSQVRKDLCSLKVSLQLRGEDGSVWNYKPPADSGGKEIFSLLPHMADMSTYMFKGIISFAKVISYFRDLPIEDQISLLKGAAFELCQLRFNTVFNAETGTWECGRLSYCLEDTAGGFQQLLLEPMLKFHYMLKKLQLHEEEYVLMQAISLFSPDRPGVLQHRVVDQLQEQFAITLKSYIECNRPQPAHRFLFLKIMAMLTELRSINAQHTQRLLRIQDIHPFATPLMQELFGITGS
Sequence of guinea pig Sigma Receptor, Non-selective Binding, SIGMAR1 (gene 100135589) (Q60492 whole entry, looked up): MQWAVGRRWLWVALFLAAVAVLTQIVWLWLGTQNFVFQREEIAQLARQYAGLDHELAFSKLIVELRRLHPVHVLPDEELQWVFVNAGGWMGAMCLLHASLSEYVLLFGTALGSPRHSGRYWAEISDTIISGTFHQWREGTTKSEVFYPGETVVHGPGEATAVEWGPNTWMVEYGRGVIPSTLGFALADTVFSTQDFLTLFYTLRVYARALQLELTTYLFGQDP
Sequence of Estrogen receptor beta (Homo sapiens) (Q92731 whole entry, looked up, the tested form may be a part): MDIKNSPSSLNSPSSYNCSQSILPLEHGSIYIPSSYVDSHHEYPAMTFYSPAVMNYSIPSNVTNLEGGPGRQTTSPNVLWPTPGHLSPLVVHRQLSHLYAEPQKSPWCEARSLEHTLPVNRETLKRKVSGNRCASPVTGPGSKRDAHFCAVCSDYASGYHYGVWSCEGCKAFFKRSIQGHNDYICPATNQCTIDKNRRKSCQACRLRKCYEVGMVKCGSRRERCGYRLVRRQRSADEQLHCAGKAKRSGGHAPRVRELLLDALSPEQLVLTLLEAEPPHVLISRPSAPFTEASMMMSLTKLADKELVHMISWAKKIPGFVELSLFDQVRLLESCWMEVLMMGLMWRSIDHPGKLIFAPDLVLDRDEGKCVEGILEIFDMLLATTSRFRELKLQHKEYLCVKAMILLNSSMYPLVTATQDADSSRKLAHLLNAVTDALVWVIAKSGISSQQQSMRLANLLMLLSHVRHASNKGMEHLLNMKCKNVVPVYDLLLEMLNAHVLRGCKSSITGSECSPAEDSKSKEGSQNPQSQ
Sequence of Peroxisome proliferator-activated receptor gamma (Homo sapiens) (P37231 whole entry, looked up): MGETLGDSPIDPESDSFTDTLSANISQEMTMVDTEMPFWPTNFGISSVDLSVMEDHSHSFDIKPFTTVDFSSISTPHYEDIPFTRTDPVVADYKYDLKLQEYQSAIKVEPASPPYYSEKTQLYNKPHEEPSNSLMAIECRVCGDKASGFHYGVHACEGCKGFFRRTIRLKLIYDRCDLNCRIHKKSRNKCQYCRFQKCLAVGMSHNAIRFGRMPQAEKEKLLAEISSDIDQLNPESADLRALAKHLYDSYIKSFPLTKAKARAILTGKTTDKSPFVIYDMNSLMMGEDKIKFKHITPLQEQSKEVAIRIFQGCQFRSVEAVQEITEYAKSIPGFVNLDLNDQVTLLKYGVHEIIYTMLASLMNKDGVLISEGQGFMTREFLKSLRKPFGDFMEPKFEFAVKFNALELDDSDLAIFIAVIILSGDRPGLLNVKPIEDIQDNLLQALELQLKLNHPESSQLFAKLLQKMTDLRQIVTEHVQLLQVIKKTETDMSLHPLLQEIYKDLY
Sequence of Retinoic acid receptor alpha (Homo sapiens) (P10276 whole entry, looked up): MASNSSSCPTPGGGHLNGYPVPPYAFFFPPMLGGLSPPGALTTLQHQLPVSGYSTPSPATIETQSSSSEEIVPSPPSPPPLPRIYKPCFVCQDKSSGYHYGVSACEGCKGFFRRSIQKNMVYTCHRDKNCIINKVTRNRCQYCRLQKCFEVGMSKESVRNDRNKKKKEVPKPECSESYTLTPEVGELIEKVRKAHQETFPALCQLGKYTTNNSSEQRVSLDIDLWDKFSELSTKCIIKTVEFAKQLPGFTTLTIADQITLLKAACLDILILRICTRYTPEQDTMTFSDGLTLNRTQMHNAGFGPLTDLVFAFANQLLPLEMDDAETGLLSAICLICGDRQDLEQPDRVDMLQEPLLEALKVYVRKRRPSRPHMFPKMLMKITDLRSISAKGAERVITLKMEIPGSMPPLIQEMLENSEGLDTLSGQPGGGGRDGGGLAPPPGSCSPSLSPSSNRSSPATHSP
Sequence of PGR (gene 5241) (P06401 whole entry, looked up): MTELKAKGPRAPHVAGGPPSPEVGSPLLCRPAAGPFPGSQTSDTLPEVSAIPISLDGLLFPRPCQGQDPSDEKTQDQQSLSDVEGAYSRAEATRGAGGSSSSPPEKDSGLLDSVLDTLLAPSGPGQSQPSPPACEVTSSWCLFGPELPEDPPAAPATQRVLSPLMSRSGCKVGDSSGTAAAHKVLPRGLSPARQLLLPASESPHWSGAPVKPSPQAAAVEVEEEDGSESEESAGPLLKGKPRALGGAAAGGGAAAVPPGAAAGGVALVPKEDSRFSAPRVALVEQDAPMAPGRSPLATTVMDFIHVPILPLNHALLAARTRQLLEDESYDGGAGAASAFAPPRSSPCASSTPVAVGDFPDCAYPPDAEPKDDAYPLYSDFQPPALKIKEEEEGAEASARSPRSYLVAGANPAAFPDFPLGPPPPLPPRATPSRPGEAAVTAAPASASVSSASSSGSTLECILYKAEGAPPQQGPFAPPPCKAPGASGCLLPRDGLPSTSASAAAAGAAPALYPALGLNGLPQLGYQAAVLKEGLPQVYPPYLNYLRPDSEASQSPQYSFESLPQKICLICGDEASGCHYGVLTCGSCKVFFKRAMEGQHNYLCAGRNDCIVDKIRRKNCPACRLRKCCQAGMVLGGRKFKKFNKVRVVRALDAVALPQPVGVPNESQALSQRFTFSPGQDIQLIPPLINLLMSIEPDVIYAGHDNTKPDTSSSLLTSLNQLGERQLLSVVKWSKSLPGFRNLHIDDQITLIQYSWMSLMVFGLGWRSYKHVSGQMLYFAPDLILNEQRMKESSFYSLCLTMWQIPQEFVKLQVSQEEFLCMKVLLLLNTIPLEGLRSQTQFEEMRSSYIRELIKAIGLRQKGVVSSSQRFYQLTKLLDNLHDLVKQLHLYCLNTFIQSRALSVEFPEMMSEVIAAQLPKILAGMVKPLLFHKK
Sequence of rat Serotonin Transporter (SERT), Slc6a4 (gene 25553) (P31652 whole entry, looked up): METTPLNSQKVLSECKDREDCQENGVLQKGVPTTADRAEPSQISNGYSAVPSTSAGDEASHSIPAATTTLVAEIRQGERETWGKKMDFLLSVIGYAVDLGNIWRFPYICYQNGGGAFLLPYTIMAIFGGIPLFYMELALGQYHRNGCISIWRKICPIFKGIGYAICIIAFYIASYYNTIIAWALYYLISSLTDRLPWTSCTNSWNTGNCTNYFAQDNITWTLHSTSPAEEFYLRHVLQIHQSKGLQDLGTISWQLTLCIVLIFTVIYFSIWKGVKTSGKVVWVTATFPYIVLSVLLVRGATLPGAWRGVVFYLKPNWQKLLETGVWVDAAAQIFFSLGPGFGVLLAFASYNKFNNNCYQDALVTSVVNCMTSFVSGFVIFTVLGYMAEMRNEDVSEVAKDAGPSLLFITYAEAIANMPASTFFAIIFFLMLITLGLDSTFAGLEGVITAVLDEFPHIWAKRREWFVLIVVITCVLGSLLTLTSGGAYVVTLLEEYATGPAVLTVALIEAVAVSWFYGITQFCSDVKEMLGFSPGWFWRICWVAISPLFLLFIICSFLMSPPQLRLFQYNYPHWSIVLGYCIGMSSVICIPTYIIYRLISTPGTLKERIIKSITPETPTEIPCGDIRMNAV

SMILES: COP(=O)(OC)SCn1c(=O)oc2cc(Cl)cnc21
- outcome [1]: inactive

SMILES: CCC(CC)Nc1c([N+](=O)[O-])cc(C)c(C)c1[N+](=O)[O-]
- AC50 [2]: 12.6 µM (active)
- outcome [3]: inactive
- outcome [4]: inactive
- outcome [5]: inactive

SMILES: CCC(=NOC/C=C/Cl)C1=C(O)CC(C2CCOCC2)CC1=O (stereo unspecified)
- outcome [2]: inactive
- outcome [5]: inactive

SMILES: C[Si](Cn1cncn1)(c1ccc(F)cc1)c1ccc(F)cc1
- outcome [2]: inactive
- outcome [3]: inactive
- AC50 [6]: 9.33 µM (active)

SMILES: CCOP(=S)(OCC)SCCSCC
- outcome [2]: inactive
- outcome [7]: inactive
- outcome [5]: inactive

SMILES: CCc1cccc(C)c1N(C(=O)CCl)C(C)COC (stereo unspecified)
- outcome [2]: inactive
- outcome [7]: inactive
- outcome [8]: inactive
- outcome [5]: inactive

SMILES: CCCCN(CC)c1c([N+](=O)[O-])cc(C(F)(F)F)cc1[N+](=O)[O-]
- outcome [2]: inactive
- outcome [7]: inactive
- outcome [3]: inactive
- outcome [4]: inactive
- outcome [5]: inactive

SMILES: CCCSP(=O)(OCC)Oc1ccc(Br)cc1Cl (stereo unspecified)
- AC50 [2]: 29.8 µM (active)
- AC50 [3]: 25 µM (active)

SMILES: C[N+]1(C)CCCCC1
- outcome [2]: inactive
- outcome [9]: inactive

SMILES: CCOP(=S)(OCC)Oc1ccc2c(C)c(Cl)c(=O)oc2c1
- AC50 [3]: 1.13 µM (active)

SMILES: FC(F)C(F)(F)OCC(Cn1cncn1)c1ccc(Cl)cc1Cl (stereo unspecified)
- outcome [2]: inactive
- AC50 [8]: 16.5 µM (active)
- AC50 [6]: 7.59 µM (active)

SMILES: COP(=O)(NC(C)=O)SC (stereo unspecified)
- outcome [2]: inactive
- outcome [5]: inactive

SMILES: CCOP(=S)(OCC)Oc1cc(C)nc(C(C)C)n1
- outcome [3]: inactive

SMILES: CC(C)[C@H](C(=O)O[C@H](C#N)c1cccc(Oc2ccccc2)c1)c1ccc(Cl)cc1
- outcome [2]: inactive
- outcome [5]: inactive
- AC50 [6]: 16.2 µM (active)

SMILES: O=[N+]([O-])c1cc(C(F)(F)F)c(Cl)c([N+](=O)[O-])c1Nc1ncc(C(F)(F)F)cc1Cl
- outcome [10]: inactive
- AC50 [5]: 0.319 µM (active)
- outcome [6]: inactive

SMILES: CCCSP(=O)(OCC)SCCC
- outcome [3]: inactive
- outcome [11]: inactive
- outcome [5]: inactive

SMILES: CCOP(=S)(OCC)OC(Cl)C(Cl)(Cl)Cl (stereo unspecified)
- AC50 [2]: 38.6 µM (active)
- outcome [5]: inactive

SMILES: C#CCC1=C(C)C(OC(=O)C2C(C=C(C)C)C2(C)C)CC1=O (stereo unspecified)
- outcome [2]: inactive
- AC50 [12]: 9.21 µM (active)
- AC50 [6]: 12 µM (active)

SMILES: CC1(C(=O)Nc2ccc(O)c(Cl)c2Cl)CCCCC1
- AC50 [2]: 22.2 µM (active)
- outcome [3]: inactive
- AC50 [12]: 3.33 µM (active)
- AC50 [6]: 4.68 µM (active)

SMILES: O=C(O)c1cc(Oc2ccc(C(F)(F)F)cc2Cl)ccc1[N+](=O)[O-]
- outcome [2]: inactive
- AC50 [5]: 9.58 µM (active)

SMILES: CCOC(=O)CC(SP(=O)(OC)OC)C(=O)OCC (stereo unspecified)
- outcome [2]: inactive
- outcome [7]: inactive
- outcome [3]: inactive
- outcome [4]: inactive
- outcome [8]: inactive
- outcome [5]: inactive

SMILES: CSc1nnc(C(C)(C)C)c(=O)n1N
- outcome [2]: inactive
- outcome [7]: inactive
- outcome [6]: inactive

SMILES: CC[C@H](C)[C@H]1O[C@]2(C=C[C@@H]1C)C[C@@H]1C[C@@H](C/C=C(\C)[C@@H](O[C@H]3C[C@H](OC)[C@@H](O[C@H]4C[C@H](OC)[C@@H](NC)[C@H](C)O4)[C@H](C)O3)[C@@H](C)/C=C/C=C3\CO[C@@H]4[C@H](O)C(C)=C[C@@H](C(=O)O1)[C@]34O)O2
- outcome [3]: inactive
- AC50 [13]: 6.81 µM (active)
- outcome [14]: inactive
- outcome [6]: inactive

SMILES: COP(=O)(OC)C(O)C(Cl)(Cl)Cl (stereo unspecified)
- outcome [7]: inactive

SMILES: CNC(=O)ON=C(C)SC
- outcome [2]: inactive
- outcome [3]: inactive

SMILES: C#CC(C)(C)NC(=O)c1cc(Cl)cc(Cl)c1
- outcome [7]: inactive
- AC50 [8]: 1.94 µM (active)

SMILES: CC(C)N(C(=O)SCC(Cl)=C(Cl)Cl)C(C)C
- outcome [2]: inactive
- outcome [7]: inactive
- outcome [4]: inactive
- outcome [13]: inactive
- AC50 [6]: 7.84 µM (active)
- outcome [15]: inactive

SMILES: CCOP(=O)(OCC)Oc1cc(C)nc(C(C)C)n1
- outcome [2]: inactive
- outcome [3]: inactive
- outcome [4]: inactive
- outcome [5]: inactive

SMILES: CC(=NC#N)N(C)Cc1ccc(Cl)nc1
- outcome [2]: inactive
- outcome [5]: inactive

SMILES: CCc1cnc(C2=NC(C)(C(C)C)C(=O)N2)c(C(=O)O)c1 (stereo unspecified)
- AC50 [4]: 17.7 µM (active)

SMILES: S=C1NCCN1
- outcome [7]: inactive
- outcome [4]: inactive
- outcome [8]: inactive

SMILES: CCCOCC(=Nc1ccc(Cl)cc1C(F)(F)F)n1ccnc1
- outcome [2]: inactive
- outcome [3]: inactive
- AC50 [8]: 7.82 µM (active)
- AC50 [16]: 25 µM (active)
- outcome [12]: inactive
- AC50 [5]: 17.6 µM (active)
- outcome [9]: inactive
- AC50 [6]: 10.2 µM (active)
- outcome [15]: inactive

SMILES: CN(C)[C@@H]1C(=O)C(C(N)=O)=C(O)[C@@]2(O)C(=O)C3=C(O)c4c(O)cccc4[C@@](C)(O)[C@H]3[C@H](O)[C@@H]12
- AC50 [17]: 14.1 µM (active)
- outcome [4]: inactive
- AC50 [13]: 2.08 µM (active)
- outcome [13]: inactive
- AC50 [5]: 20.2 µM (active)
- outcome [5]: inactive

SMILES: CNc1cnn(-c2cccc(C(F)(F)F)c2)c(=O)c1Cl
- outcome [2]: inactive
- outcome [7]: inactive
- outcome [3]: inactive
- outcome [5]: inactive
